Assay results published in PubChem BioAssay (NCATS).
“And” between values parts separate entries of the source, which are not always exact repeats. Equal entries are not always repeated. Unmarked numbers belong to inactive results. Records with an inconclusive call do not appear. Entries that show only a call come without a potency. The source made the active and inactive calls. Unless noted, calls follow the shape of the dose curve; as a rule, active = well fitted curve in the direction sought with a large enough effect; inconclusive = small, poorly fitted or top-dose-only effect, or another doubt; inactive = no such curve, though single readings can be large; an effect the other way counts as inactive or inconclusive.

tested on: not listed separately; assay: qHTS assay for small molecule agonists of the antioxidant response element (ARE) signaling pathway measured by Nrf2-dependant transcriptional activity - cell viability counter screen (AID 720653; active = well fitted curve in the direction sought with a large enough effect in the repeat runs; an effect the other way counts as inactive or inconclusive; also: potency is read from the fitted curve at half-maximal effect); conditions: ARE-bla HepG2 viability, CellTiter-Glo ATP luminescence, 16 h; max response: stronger effect = lower value
Outline: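 ARE-bla HepG2 cells (2,000/well) rested 5 hrs at 37C/5% CO2, then exposed to compounds in DMSO for 16 hrs. Viability was read in the same wells as intracellular ATP by luminescence, 30 min at room temperature after reagent addition.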

Structure (SMILES)	Potency	max response
CN(C)c1ccc(C(=C2C=CC(=[N+](C)C)C=C2)c2ccccc2)cc1	6.31 µM (active)	
CCCCCCCCCCCCCCCCCC(=O)O		-2.11% and 6.03% and 17.1%
O=C(O)c1ccccc1Nc1cccc(C(F)(F)F)c1		0.398%
O=C(O)c1cc(O)c(O)c(O)c1		-28.5%
CCCCCCCCCCCCCCCC(=O)OC(C)C		-10.7%

molecular target: Hexokinase-4 (Homo sapiens) + Glucokinase regulatory protein (Homo sapiens) (UniProt P35557+Q14397); assay: qHTS assay for inhibitors of recombinant human GCK-GKRP interaction: Diaphorase-coupled assay (AID 743205); conditions: G6PDH/diaphorase resorufin fluorescence; series mostly up to 57.5 µM
Sequence (P35557 whole entry, looked up): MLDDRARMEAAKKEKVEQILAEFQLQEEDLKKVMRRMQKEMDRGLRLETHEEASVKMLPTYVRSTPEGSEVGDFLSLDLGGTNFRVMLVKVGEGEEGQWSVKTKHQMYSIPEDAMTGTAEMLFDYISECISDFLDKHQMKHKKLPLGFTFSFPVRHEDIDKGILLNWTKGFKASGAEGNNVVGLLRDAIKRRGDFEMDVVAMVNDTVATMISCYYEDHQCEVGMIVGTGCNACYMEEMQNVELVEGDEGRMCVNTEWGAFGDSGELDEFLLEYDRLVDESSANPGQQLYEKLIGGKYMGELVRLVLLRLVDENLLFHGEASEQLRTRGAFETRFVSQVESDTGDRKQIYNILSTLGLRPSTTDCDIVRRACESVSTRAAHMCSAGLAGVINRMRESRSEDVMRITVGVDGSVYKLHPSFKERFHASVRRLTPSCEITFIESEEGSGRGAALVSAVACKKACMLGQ
Sequence (Q14397 whole entry, looked up): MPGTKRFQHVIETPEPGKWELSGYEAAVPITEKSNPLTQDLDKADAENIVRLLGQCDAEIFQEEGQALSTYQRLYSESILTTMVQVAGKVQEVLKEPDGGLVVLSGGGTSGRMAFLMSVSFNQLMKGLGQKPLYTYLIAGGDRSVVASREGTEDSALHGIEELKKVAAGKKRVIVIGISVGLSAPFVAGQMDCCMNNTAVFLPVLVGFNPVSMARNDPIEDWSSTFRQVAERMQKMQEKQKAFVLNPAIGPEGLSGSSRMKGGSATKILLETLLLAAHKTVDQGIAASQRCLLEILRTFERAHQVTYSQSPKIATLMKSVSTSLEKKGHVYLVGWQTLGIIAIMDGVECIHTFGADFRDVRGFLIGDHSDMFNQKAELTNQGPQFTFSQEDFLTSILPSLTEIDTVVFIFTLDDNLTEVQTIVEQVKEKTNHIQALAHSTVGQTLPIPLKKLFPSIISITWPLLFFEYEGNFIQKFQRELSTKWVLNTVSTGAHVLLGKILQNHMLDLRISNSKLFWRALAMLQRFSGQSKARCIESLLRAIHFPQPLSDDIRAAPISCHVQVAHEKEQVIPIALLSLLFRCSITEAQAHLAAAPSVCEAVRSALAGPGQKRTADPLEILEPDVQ
Outline: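 Compounds pre-incubated 20 min with substrate, then 10 nM GST-GCK with 10 nM FLAG-GKRP added. GCK activity coupled via G6PDH and diaphorase to resorufin (5 mM glucose, 0.4 mM ATP, 0.15 mM NADP+, pH 7.6), read kinetically over 30 minutes at Ex 525/Em 590 nm.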

Structure (SMILES)	outcome
O=c1[nH]c2cc(Cl)c(Cl)cc2[nH]c1=O	inactive
Fc1cccc(/C=N/N=C/c2cccc(F)c2)c1	inactive
Oc1cc(O)cc(/C=C/c2ccc(O)c(O)c2)c1	inactive
OC[C@H]1O[C@@H](n2cnc3c(Nc4ccccc4)ncnc32)[C@H](O)[C@@H]1O	inactive
CN(C)c1ccc(/C=C2\C(=O)Nc3ccccc32)cc1	inactive
Cc1ccc(O)c(N=Nc2ccccc2)n1	inactive
CC[C@@H](C)[C@H]1O[C@]2(CC[C@H]1C)C[C@@H]1C[C@@H](CC=C(C)[C@@H](O[C@H]3C[C@H](OC)[C@@H](O[C@H]4C[C@H](OC)[C@@H](O)[C@H](C)O4)[C@H](C)O3)[C@@H](C)C=CC=C3CO[C@@H]4[C@H](O)C(C)=C[C@@H](C(=O)O1)[C@]34O)O2	inactive
CN1CCc2cc(NC(=O)Nc3cccnc3)ccc21	inactive
O=C(c1ccc(OCCCc2cnc[nH]2)cc1)C1CC1	inactive
O=C(O)c1cc(=O)c2ccccc2[nH]1	inactive
O=C1NC(=O)/C(=C/c2ccc(-c3ccc(F)cc3O)o2)S1	inactive
O=C1NC(=O)/C(=C/c2ccc3nccnc3c2)S1	inactive
O=C(/C=C/c1ccc(O)c(O)c1)OCCc1ccccc1	inactive
